Data on 92 compounds can be found in PubChem BioAssay AID493012 (Sanford-Burnham Center for Chemical Genomics, 2011).

The campaign covered roughly 330,000 compounds. About 930 (0.28%) were called active. The sample as a whole holds a higher share of actives than the screen did. A number with no mark means an inactive call.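 Rule for the calls: active = inhibition of at least 40% at 20 µM, with no more than 30% in the related APOBEC3A deaminase screen; inactive = the rest.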

Chain of DNA dC->dU-editing enzyme APOBEC-3G (Homo sapiens) (Q9HC16 whole entry, looked up): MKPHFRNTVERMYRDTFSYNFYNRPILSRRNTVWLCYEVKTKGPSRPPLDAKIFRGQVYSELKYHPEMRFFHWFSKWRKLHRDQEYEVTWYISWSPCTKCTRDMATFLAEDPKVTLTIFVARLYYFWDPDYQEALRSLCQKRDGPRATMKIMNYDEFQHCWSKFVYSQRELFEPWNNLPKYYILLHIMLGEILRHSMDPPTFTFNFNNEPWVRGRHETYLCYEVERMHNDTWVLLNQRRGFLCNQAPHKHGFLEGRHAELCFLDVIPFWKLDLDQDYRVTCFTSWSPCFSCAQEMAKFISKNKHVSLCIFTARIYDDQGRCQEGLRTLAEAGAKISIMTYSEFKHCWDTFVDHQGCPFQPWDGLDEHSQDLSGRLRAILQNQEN

The assay addresses DNA dC->dU-editing enzyme APOBEC-3G (Homo sapiens) (UniProt Q9HC16). In words: inhibition of human A3G ssDNA deamination – biochemical, fluorescence, single-stranded DNA substrate, uHTS, primary screen (AID 493012).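 Note: plate controls were DMSO wells with A3G for no effect and wells lacking A3G enzyme for full effect.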 The note with it: recombinant A3G, ssDNA deamination FAM/TAMRA fluorescence; at 20 µM; active compounds read high.
Regarding `O=C(NCC1CCCCC1)c1cc(S(=O)(=O)N2CCCCC2)ccc1N1CCOCC1`, the inhibition is -1.87%.
In the case of `CCCn1c(O)c(CN2CCCC(C)C2)c(C)c(C#N)c1=O` (configuration not stated), the inhibition is -4.49%.
As for `CCn1c(CN2C(=O)CSc3ccccc32)n[nH]c1=S`, the inhibition was 43.9% (active).
As for `COc1cccc(OCc2nnc3n2N=C(c2ccccc2)C(CC(=O)O)S3)c1` (configuration not stated), the inhibition is -9.67%.
As for `CCOC(=O)C(Sc1ncc(C#N)c(N)n1)C(C)C` (configuration not stated), the inhibition was 1.62%.
Regarding `Fc1ccc(Nc2nnns2)cc1`, the inhibition is 48.9% (active).
As to `Cc1ccc(C)c(N2CCN(C(=O)CCc3nc(-c4cccc(C(F)(F)F)c4)no3)CC2)c1`, the inhibition is 2.36%.
Consider `Cc1ncn(C23CC4CC(CC(O)(C4)C2)C3)n1`, for which the inhibition was -4.67%.
The same measure for `O=S(=O)(N/N=C\c1cccn1-c1ccccc1)c1ccc2ccccc2c1`: -6.33%; for `CC1(C)CC(=O)C2=C(C1)N=C1SCCC(=O)N1C2c1ccc(C(F)(F)F)cc1` (configuration not stated): -0.591%; for `CCOc1ccc(NC(=O)c2ccc(NC(=O)COC(=O)c3ccc(NC(=O)CC#N)cc3)cc2)cc1`: 66.2% (active).
For the compound `Cc1ccc(S(=O)(=O)N(C)CC(=O)NCCc2c[nH]c3ccccc23)cc1`, the inhibition is 49.6% (active).
Take `COc1cc(C2/C(=C(\O)c3ccc4c(c3)CC(C)O4)C(=O)C(=O)N2Cc2ccco2)ccc1O` (configuration not stated): the inhibition is -3.83%.
Turning to `CNC(=O)c1sc(Nc2ccc(OCc3ccccc3)cc2)nc1C`, the inhibition was -1.98%.
For the compound `COc1cc(/C=N/n2c(C)n[nH]c2=S)ccc1OCc1ccccc1`, the inhibition was 9.64%.
For `CCOc1cc(C(=S)N2CCOCC2)ccc1OS(=O)(=O)c1ccc(Br)cc1`, the inhibition is -3.84%.
In the case of `CC(=O)N1CC[n+]2c(-c3ccc([N+](=O)[O-])cc3)csc21`, the inhibition is 54.4% (active).
Turning to `Cc1nc2scc(-c3cccs3)c2c(=O)n1N`, the inhibition is 42.5% (active).
`COc1ccc(C2CC(c3ccccc3)=NN2C(=O)COC(=O)COc2ccccc2)cc1` (configuration not stated): the inhibition was -5.97%.
On to `Cc1ccc(S(=O)(=O)N2CCC(Oc3ccc(-n4cnnn4)cc3)CC2)cc1`, for which the inhibition is -1.49%.
Turning to `Cc1ccc(C)c(S(=O)(=O)Nc2cc(C)on2)c1`, the inhibition was -6.75%.
Consider `O=C(NC(=S)Nc1ccc2oc(=O)ccc2c1)c1ccc(-c2cccc(Cl)c2Cl)o1`, for which the inhibition is -0.008%.
Regarding `Cc1[nH]c2ccccc2c1C(=O)CN1CC(C)CC(C)C1` (configuration not stated), the inhibition was -4.14%.
In the case of `S=c1[nH]nc(-c2ccco2)n1/N=C/c1ccc(Br)s1`, the inhibition was 17%.
Turning to `CC(C)(C)NC(=O)Cn1cnc([N+](=O)[O-])n1`, the inhibition is -1.06%.
`Cc1cccc(NC(=O)c2ccc(S(=O)(=O)N(C)CC3CCCO3)cc2)c1C` (configuration not stated): the inhibition is 1.74%.
For the compound `COCc1c(N)c(C)nc(Cl)c1C#N`, the inhibition is 66.3% (active).
Take `COc1ccc(O)c(C(=O)c2cnc3c(c2)c(-c2ccc(F)cc2)c(C#N)c(=O)n3C)c1`: the inhibition is -3.05%.
The result for `CC(C)NC(=O)c1ccc(Sc2ccccc2)c([N+](=O)[O-])c1` reads -2.3%; that for `CCC(C)(C)NC(=O)C1c2ccccc2Oc2ccccc21`, -0.78%; that for `COc1ccc2c(C)cc3nnnn3c2c1`, -2.56%.
The result for `COc1ccccc1-n1c(-c2cc(-c3ccco3)[nH]n2)n[nH]c1=S` reads 66.2% (active); that for `COc1ccc(Cc2n[nH]c(=S)n2NC(=O)Nc2ccc(C)cc2)cc1`, 26.9%; that for `C/C=C\C=C\C(=O)N1CC2(CC(c3cccc(NC(=O)/C(C)=C\C)c3)=NO2)C[C@H]1C(N)=O` (some centres not stated), -3.46%.
As to `CC(C)c1ccc(NC(=O)COC(=O)c2ccc(CN3CCCC3=O)cc2)cc1`, the inhibition was -5.19%.
As to `Cn1c(=O)c2c(SCC(=O)NCC3CCCO3)nc(CC(C)(C)C)nc2n(C)c1=O` (configuration not stated), the inhibition was -3.25%.
Consider `COc1ccc2[nH]c(C(=O)N3CCN(C)CC3)c(C)c2c1`, for which the inhibition is -7.04%.
With `CCCn1c(NC(=O)C23CC4CC(CC(O)(C4)C2)C3)nc2ccccc21`, the inhibition was -2.56%.
In the case of `O=c1c2ccccc2nnn1CSc1nc2sc3c(c2c(=O)n1CC1CCCO1)CCC3` (configuration not stated), the inhibition is -0.082%.
As for `COc1ccccc1-n1cn[nH]c1=S`, the inhibition is -7.32%.
Turning to `COc1cccc(NC(=O)N2CCCC2C(=O)NC2CCCCC2)c1` (configuration not stated), the inhibition is -7.25%.
In the case of `COc1ccc(N2C(=O)CC(Sc3n[nH]c(-c4ccc(C)cc4)n3)C2=O)cc1` (configuration not stated), the inhibition was 41.5% (active).
With `CCC(CC)c1nnc(NC(=O)C2CCN(C(=O)c3ccco3)CC2)s1`, the inhibition is 43.5% (active).
`Cc1cc(-c2n[nH]c(=S)n2-c2ccc(C)c(C)c2)no1`: the inhibition is 45.2% (active).
As to `Fc1ccccc1/C=N/n1c(-c2cccnc2)n[nH]c1=S`, the inhibition is 47.1% (active).
With `S=c1[nH]cc(-c2ccc(Cl)cc2)n1-c1ccccc1`, the inhibition is -4.18%.
For the compound `CN(C)c1nc(NN)nc(Nc2ccc(F)cc2)n1`, the inhibition was -0.168%.
The result for `CC(=O)Nc1ccc(S(=O)(=O)Nc2ccc(N3CCCCC3)cc2)cc1` reads -1.93%.
Take `CCOC(=O)C(NC(C)=O)C(=O)Nc1ccc(OC)cc1` (configuration not stated): the inhibition is -5.93%.
For `Cc1ccc(C(=O)c2c(NC(=O)c3ccccc3)sc(C)c2C)cc1`, the inhibition was 43.3% (active).
Consider `O=C(Nc1ccncc1)Nc1ccc(F)cc1`, for which the inhibition is -2.01%.
On to `Cc1ccccc1-n1cc(CNC(=O)C2CCC(=O)N(C3CC3)C2)cn1` (configuration not stated), for which the inhibition was -4.71%.
In the case of `COc1cc(C(=S)N2CCOCC2)ccc1O`, the inhibition is -1.79%.
With `COc1c(C(C)C)oc2cc3oc(=O)ccc3cc12`, the inhibition is -10.3%.
Take `O=C(Nc1ccc(-c2ccc3nncn3n2)cc1)C1CCCCC1`: the inhibition was -1.63%.
`COc1ccc(OCc2nnc3n2N=C(c2ccccc2)C(CC(=O)O)S3)cc1` (configuration not stated): the inhibition was 65.2% (active).
`CCOc1ccc(-c2n[nH]c(=S)n2/N=C/c2cc3c(cc2[N+](=O)[O-])OCO3)cc1`: the inhibition is 1.59%.
Take `C/C(=C(\C#N)C(=O)NCCCN1CCOCC1)N(C)C`: the inhibition was -7.59%.
`O=C(NCC(=O)N1CCCC(C(F)(F)F)C1)c1ccccc1F` (configuration not stated): the inhibition was -2.23%.
Regarding `O=C(COc1cc(Cl)c(Cl)cc1Cl)NC(=O)NC1CCCC1`, the inhibition was -1.68%.
For `COc1ccc(CCNC(=O)CS(=O)(=O)Cc2nc(-c3ccc(C)cc3)oc2C)cc1OC`, the inhibition was -6.41%.
As to `COC(=O)c1cccc(N(C(=O)c2ccco2)C(C(=O)NC2CCCC2)c2ccco2)c1` (configuration not stated), the inhibition is 0.606%.
The same measure for `O=C(Cc1ccsc1)N1CCN(S(=O)(=O)c2cc(C(F)(F)F)cc(C(F)(F)F)c2)CC1`: -3.29%; for `CNS(=O)(=O)c1ccc(NC(=O)Nc2ccc3c(c2)OCO3)cc1`: -9.95%; for `CC(Oc1ccc(F)cc1)C(=O)Nc1ccccc1C(=O)NC1CC1` (configuration not stated): -11.6%.
On to `COC(=O)COc1ccc(C2NC(=O)NC(C)=C2C(=O)NCc2ccccc2)cc1OC` (configuration not stated), for which the inhibition is -1.01%.
Turning to `COc1ccc2c(c1)C(=O)Nc1cc(Cl)ccc1N2`, the inhibition is -7.65%.
`Cc1cccc(NC(=O)C2CCCN(C(=O)Nc3ccc(F)cc3)C2)c1C` (configuration not stated): the inhibition was -9.22%.
Take `CC(=O)c1c(C)[nH]c(=S)c(C#N)c1-c1ccc(F)cc1`: the inhibition is 5.87%.
`COc1cccc(NC(=O)CSc2nnc(C3CCCCC3)n2N)c1`: the inhibition was -9.04%.
On to `Cc1ccc(CN2CCN(/N=C/c3ccco3)CC2)c(C)c1`, for which the inhibition was -10.3%.
In the case of `Cc1ccc(Sc2ccncc2S(N)(=O)=O)cc1`, the inhibition was -12.3%.
`COc1ccc(N2C(=O)CC(SC(C)C)C2=O)cc1` (configuration not stated): the inhibition is -8.49%.
In the case of `CC(C)NC(=O)NC(=O)COC(=O)c1ccc(NC(=O)CC#N)cc1`, the inhibition was -1.25%.
As to `CCC(=O)N(C)C(c1ccccc1Cl)c1nnnn1-c1c(C)cccc1C` (configuration not stated), the inhibition was -7.17%.
For the compound `FC(F)(F)C1CCCN(c2nsc3ccccc23)C1` (configuration not stated), the inhibition was 72.5% (active).
Regarding `CC(C)NC(=O)NNc1c(Cl)cncc1Cl`, the inhibition is -7.21%.
With `CCC(=O)Nc1ccc(C(=O)Nc2cc(C)on2)cc1`, the inhibition was 2.01%.
With `S=c1[nH]nc2c3c4c(sc3ncn12)CCCC4`, the inhibition is 50.1% (active).
The result for `N#Cc1ccccc1-n1c(N)c(C(=O)N2CCCC2)sc1=S` reads 25.4%; that for `CCOc1ccc(CN2CCN(Cc3ccc4cc(F)ccc4n3)CC2CCO)cc1` (configuration not stated), -8.75%; that for `Cc1ccc(-n2c(-c3ccc(Cl)cc3)n[nH]c2=S)cc1`, 11.5%.
As for `COc1ccc(C(=O)CC(=O)C(=O)Nc2cc([N+](=O)[O-])ccc2OC)cc1`, the inhibition was -6.63%.
The same measure for `CCOc1ccc(-c2cn(S(=O)(=O)c3cccc4nsnc34)nc2N)cc1`: 0.75%; for `O=C(CSc1nc2[nH]ncc2c(=O)[nH]1)Nc1ccc(F)cc1`: -9.68%.
Turning to `CCOC(=O)C(C)Sc1nnc(CSc2nc3nc(C)cc(C)n3n2)o1` (configuration not stated), the inhibition is -3.96%.
Turning to `O=c1[nH]n2c(-c3ccccc3)nc(O)c2c2ccccc12`, the inhibition was -3.66%.
As for `NC(=O)Cn1nc([N+](=O)[O-])nc1Oc1ccc(Br)cc1`, the inhibition was -11.7%.
The same measure for `COc1cc(/C=C/C(=O)OCC(=O)N2CCOCC2)ccc1OCC#N`: -3.2%; for `C=C(C)C(=O)Nc1cccc(C2=NOC3(C2)C[C@H](C(N)=O)N(C(=O)C(c2ccccc2)c2ccccc2)C3)c1` (some centres not stated): 53.1% (active).
On to `S=c1[nH]nc(-c2ccc(Cl)cc2)n1CC1CCCO1` (configuration not stated), for which the inhibition was 43.8% (active).
Take `N=c1c2c3c(sc2ncn1CCCN1CCOCC1)CCCCC3`: the inhibition is 2.15%.
